Only some compounds are listed: those with a hit (about 2.2% of all), similar ones and a draw of the others.
EWS-Fli block: blocks EWS/Fli oncoprotein-driven transcription; A673 NR0B1-luciferase reporter, viability-normalised; inhibition, % at 12.6 µM; 350,000 tested, 0.67% active;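 active = mean inhibition of at least 50% after viability correction, with every replicate also passing that limit; inconclusive = mean reaches 50% but only one of two replicates passes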;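 also: firefly luciferase signal divided by Alamar Blue viability fluorescence both relative to DMSO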
LGR2 antag: inhibitors of bursicon-induced Drosophila LGR2 receptor cAMP signaling; HEK293 LGR2, CRE-luciferase, bursicon-stimulated, 4 h; inhibition, % at 9.99 µM; 380,000 tested, 0.35% active; AID 720647;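 active = drop in luminescence signal, shown as inhibition above about 50% in the replicate tests, limit read from the data, passing the limit was not always enough; inconclusive = probably only some replicates passing the limit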;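 also: agonist challenge used bursicon conditioned medium at about half maximal strength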
MITF TRPM1 inh: MITF TRPM1 promoter inhibition in SK-MEL-5 cells. SK-MEL-5 TRPM1 promoter luciferase, 24 h. inhibition, % at 12.5 µM. 330,000 tested, 0.83% active. AID 488899;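 active = mean inhibition across replicates of 60% or more, whatever share of single replicates reaches that level; inconclusive = some that reach 60%, reason not given; inactive = mean inhibition across replicates below 60%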
PGC1a acetyl inh: PGC1a acetylation modulation, inhibitor mode. AID 651687. 350,000 tested, 0.17% active. inhibition, % at 15.6 µM. U2OS PGC1a acetylation, AlphaScreen anti-acetyl-lysine; with virally co-expressed GCN5 acetyltransferase;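 active = every replicate shows inhibition of at least 40%; inconclusive = mean inhibition at least 40% but some replicate below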;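 also: 0% = neutral control wells and 100% = positive control wells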
LMP1 NFkB inh: Epstein-Barr LMP1 NF-kappaB reporter inhibition; 350,000 tested, 0.69% active; LMP1-induced NF-kappaB luciferase reporter cells, luminescence; inhibition, % at 12.5 µM; AID 504558; in the data active = inhibition above about 41%; inconclusive = no clear call, values can overlap the other calls;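 also: 0% = neutral control wells and 100% = reference inhibitor control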
PAX8 inh HTS: PAX8 transcriptional activity inhibition | 360,000 tested, 1.2% active | inhibition, % at 12.6 µM | RMG-I TPO-luciferase reporter, SteadyGlo, 24 h;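 active = mean replicate inhibition at least 60% with every replicate also reaching 60%; inconclusive = only one of the two criteria is met; inactive = mean below 60% and not all replicates reaching 60%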;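 also: luciferase light reporting Pax8 driven TPO promoter activity; plate controls were median of neutral control wells for no effect and mitoxantrone controls for full effect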
* hit, by the source's call; ? = inconclusive; . = no result given.

SMILES	EWS-Fli block	LGR2 antag	MITF TRPM1 inh	PGC1a acetyl inh	LMP1 NFkB inh	PAX8 inh HTS
COc1ccc(-c2ccccc2[C@H]2[C@@H](C#N)N(C(=O)C3CCCC3)[C@@H]2CO)cc1	3	-8	.	0	.	-3
COc1ccc(NC(=O)N2CCC3(CC2)CN(C(C)=O)[C@H](CO)c2[nH]c4cc(OC)ccc4c23)cc1	-24	3	.	.	.	.
Cc1ccc(-n2nc(C(=O)NCc3ccc(C)o3)c3c4ccccc4n(C)c3c2=O)cc1	.	.	-6	.	49*	37
Cc1ccccc1C(=O)Nc1ccc2c(c1)OCCO2	16	?	10	9	32	6
CCc1nc(SCC(=O)c2ccc3c(c2)OCCO3)c2ccccc2n1	.	.	-1	-11	41*	-29
O=C(N[C@H]1CC[C@H](CCNS(=O)(=O)Cc2ccccc2)O[C@@H]1CO)c1cnccn1	-4	-3	.	6	.	2
Cc1sc2nc(SCC(=O)NCCO)n(C)c(=O)c2c1C	.	.	5	.	5	13
C[C@@H]1CN([C@@H](C)CO)C(=O)c2cc(NC(=O)Nc3ccc(F)cc3)ccc2O[C@@H](C)CCCCO[C@H]1CN(C)Cc1ccc(C(F)(F)F)cc1	15	9	.	3	.	84*
C[C@H]1CCCCO[C@H](CN(C)S(=O)(=O)c2ccccc2)[C@@H](C)CN([C@@H](C)CO)C(=O)c2cc(NS(=O)(=O)c3ccc(Cl)cc3)ccc2O1	13	6	.	3	.	100*
Cc1noc(C)c1S(=O)(=O)Nc1ccc2c(c1)C(=O)N([C@H](C)CO)C[C@H](C)[C@@H](CN(C)S(C)(=O)=O)OCCCC[C@H](C)O2	-9	-12	.	12	.	.
COc1ccc(NC2=NCC(Cc3ccc(Br)cc3)S2)cc1 (centres undefined)	12	-4	59	.	66*	6
Nc1ccccc1NC(=O)c1ccccc1	.	.	-4	14	44*	7
COc1ccc(S(=O)(=O)Nc2ccc3c(c2)CC(=O)N([C@H](C)CO)C[C@@H](C)[C@H](CN(C)CC2CCCCC2)O3)cc1	30	-4	.	-1	.	.
CC[C@H](C)[C@@H]1OC(=O)[C@@H](C)[C@@H](CC)NC(=O)[C@H](C)N(C)C(=O)C(C)(C)C(=O)C(C)NC(=O)[C@H](Cc2ccccc2)N(C)C(=O)[C@H](C(C)C)N(C)C(=O)CNC(=O)[C@H](CC(C)C)N(C)C(=O)CNC1=O (some centres undefined)	.	.	.	76*	.	.
CCOc1ccc(C(=O)NC(=S)Nc2cccc(S(=O)(=O)NC3=NCCC3)c2)cc1	59*	-22	2	3	2	10
O=C(O)Cc1sc(Nc2ccc(Cl)cc2)nc1-c1cccs1	-25	-62	81*	.	51*	-4
CCOc1ccccc1CNS(=O)(=O)c1ccc(-c2cnc(C3CC3)o2)cc1	59*	-3	38	-27	30	36
Cc1cc(/C=C2\Cc3ccccc3C2=O)c(C)n1-c1ccccc1	49	-7	44	.	44*	-18
CC(C)(C)c1ccc(-c2noc(CCC(=O)NCc3ccco3)n2)cc1	35	-68	83*	.	-10	49
Cc1cc(C)c2sc(NC(=O)C3CC3)nc2c1	-38	.	-4	-4	48*	-23
COc1ccccc1N1CCN(C(=O)c2cc3ccccc3[nH]2)CC1	13	11	12	.	34	4
O=C(CCCc1ccccc1)Nc1nncs1	.	1	10	-6	2	.
COc1cccc(NC(=O)Nc2nc(SC)ns2)c1	-119	0	-99	21	-35	-244
O=C(Nc1nc2ccccc2[nH]1)c1ccc(Cl)cc1	53*	57*	2	.	-3	-25
Cc1cnc(NC(=O)CN2CCN(c3ccccn3)CC2)s1	.	37	-16	-22	-54	68*
Cc1cc(=O)[nH]c(NN=Cc2cc(Br)ccc2O)n1	1	-4	31	50*	56*	17
CC(C)CC#Cc1ccc2c(c1)O[C@H](CN(C)Cc1ccc(C(=O)O)cc1)[C@@H](C)CN([C@H](C)CO)S2(=O)=O	2	.	.	3	.	80*
C[C@H]1CN([C@@H](C)CO)C(=O)c2cc(NS(=O)(=O)c3ccccc3)ccc2O[C@@H]1CN(C)S(=O)(=O)c1cccs1	-5	-21	.	10	.	-32
C[C@H]1CN([C@@H](C)CO)C(=O)c2cc(NS(=O)(=O)c3cccs3)ccc2O[C@@H]1CN(C)CC1CCCCC1	6	-4	.	.	.	1

Screens: PubChem BioAssay, Broad Institute
